{"source": "PubChem BioAssay (NCATS)", "note": "Records with an inconclusive call do not appear. Where a call stands in place of a potency, no number is given. Activity calls are given as the source filed them. Calls follow the shape of the dose curve; as a rule, active = well fitted inhibition curve with a large enough effect; inconclusive = small, poorly fitted or top-dose-only effect; inactive = no such curve, though single readings can be large or run the other way. Potency is read from the fitted curve at half-maximal effect.", "data": [{"assay": "S16 Schwann cell PMP22 intronic element firefly luciferase assay (AID 624032); also: nearly all actives have a fitted effect of over 30% in size", "conditions": "S16 rat Schwann cells, PMP22 element FLuc, 24 h; series mostly up to 57.5 µM", "method_in_brief": "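Rat S16 Schwann cells stably carrying a PMP22 intronic element-driven Fluc reporter were seeded overnight, then exposed to compounds for 24 h at 37 °C. Luminescence was normalized to PTC124 (positive control) and DMSO (0% activity).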", "values": [{"compound": "CN(Cc1cc(Br)cc(Br)c1N)C1CCCCC1", "Potency": "36.1 µM (active)"}, {"compound": "O=c1oc2c(O)c(O)cc3c(=O)oc4c(O)c(O)cc1c4c23", "Potency": "inactive"}, {"compound": "O=c1cc(O)c(Cl)c[nH]1", "Potency": "inactive"}, {"compound": "NC(=O)c1cccnc1", "Potency": "inactive"}, {"compound": "Cc1oc(=O)oc1CN1CCN(c2cc3c(cc2F)c(=O)c(C(=O)O)c2n3C(C)S2)CC1", "note": "(stereo not drawn)", "Potency": "inactive"}, {"compound": "NC(N)=NC(N)=NCCc1ccccc1", "Potency": "inactive"}, {"compound": "Cc1noc(NS(=O)(=O)c2ccc(N)cc2)c1C", "Potency": "inactive"}, {"compound": "COC(=O)Nc1nc2ccc(Sc3ccccc3)cc2[nH]1", "Potency": "inactive"}, {"compound": "CNNCc1ccc(C(=O)NC(C)C)cc1", "Potency": "inactive"}, {"compound": "COc1cnc(NS(=O)(=O)c2ccc(N)cc2)nc1", "Potency": "inactive"}, {"compound": "CCCc1cc(C(N)=S)ccn1", "Potency": "inactive"}, {"compound": "CCn1cc(C(=O)O)c(=O)c2cc(F)c(N3CCNCC3)cc21", "Potency": "inactive"}, {"compound": "O=C(O)CCn1c2c(c3ccccc31)C[C@H](NS(=O)(=O)c1ccc(F)cc1)CC2", "Potency": "inactive"}, {"compound": "Cc1cccc(N(C)C(=S)Oc2ccc3ccccc3c2)c1", "Potency": "inactive"}, {"compound": "CCOC(=O)c1ccc(OC(=O)CCCCCN=C(N)N)cc1", "Potency": "inactive"}, {"compound": "COc1ncnc(NS(=O)(=O)c2ccc(N)cc2)c1OC", "Potency": "inactive"}, {"compound": "CC(N)C12CC3CC(CC(C3)C1)C2", "note": "(stereo not drawn)", "Potency": "inactive"}, {"compound": "CN1CCN(c2c(F)cc3c(=O)c(C(=O)O)cn(CCF)c3c2F)CC1", "Potency": "inactive"}, {"compound": "CCCCCCNC(=O)n1cc(F)c(=O)[nH]c1=O", "Potency": "inactive"}, {"compound": "C#CCN[C@@H]1CCc2ccccc21", "Potency": "inactive"}, {"compound": "Clc1ccccc1CN1CCc2sccc2C1", "Potency": "inactive"}, {"compound": "O=C(O)c1cn(C2CC2)c2cc(N3CCNCC3)c(F)cc2c1=O", "Potency": "inactive"}, {"compound": "COc1cc(NS(=O)(=O)c2ccc(N)cc2)nc(OC)n1", "Potency": "inactive"}, {"compound": "O=C(O)c1cc(=O)[nH]c(=O)[nH]1", "Potency": "inactive"}, {"compound": "CCCc1nc(C)c2c(=O)[nH]c(-c3cc(S(=O)(=O)N4CCN(CC)CC4)ccc3OCC)nn12", "Potency": "inactive"}, {"compound": "Nc1nc(N)nc(-c2cc(Cl)ccc2Cl)n1", "Potency": "inactive"}, {"compound": "COc1c(N2CCNC(C)C2)c(F)cc2c(=O)c(C(=O)O)cn(C3CC3)c12", "note": "(stereo not drawn)", "Potency": "inactive"}, {"compound": "Cc1nnc(NS(=O)(=O)c2ccc(N)cc2)s1", "Potency": "inactive"}, {"compound": "CN(C)CCc1c[nH]c2ccc(CS(=O)(=O)N3CCCC3)cc12", "Potency": "inactive"}, {"compound": "CCN(C)C(=O)Oc1cccc([C@H](C)N(C)C)c1", "Potency": "inactive"}, {"compound": "COC(=O)Nc1nc2ccc(C(=O)c3ccccc3)cc2[nH]1", "Potency": "inactive"}, {"compound": "C1CCC(C(CC2CCCCN2)C2CCCCC2)CC1", "note": "(stereo not drawn)", "Potency": "32.2 µM (active)"}, {"compound": "COc1cc(NCc2ccc3nc(N)nc(N)c3c2C)cc(OC)c1OC", "Potency": "0.455 µM (active)"}]}]}
